Active and inactive are the calls of the source. The calls were made as follows: active = hit-call score of the fitted dose curve at least 0.9, where 1 is the maximum; inactive = score below 0.9.
Columns and labels:
[1] = ATG_CRE_CIS: Attagene CIS-FACTORIAL HepG2 Assay for human cAMP Responsive Element (CRE) binding protein 3 (AID 2282926); details: HepG2 CRE cis-reporter, Attagene multiplexed mRNA; actives raise or lower the signal
Method in brief: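 Induced reporter mRNA from a CRE cis element, measured in HepG2 among many multiplexed units at 24 h. Detection used RT-PCR plus capillary electrophoresis of fluorescent fragments; DMSO served as negative control.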

[2] = target: CCAAT/enhancer-binding protein beta (Homo sapiens) (UniProt P17676); experiment: ATG_C_EBP_CIS: Attagene CIS-FACTORIAL HepG2 Assay for human CCAAT/Enhancer Binding Protein (C/EBP) beta (AID 2282927); details: HepG2 Attagene cis-factorial transcription factor reporter; actives raise or lower the signal
Chain of CCAAT/enhancer-binding protein beta (Homo sapiens) (P17676 whole entry, looked up): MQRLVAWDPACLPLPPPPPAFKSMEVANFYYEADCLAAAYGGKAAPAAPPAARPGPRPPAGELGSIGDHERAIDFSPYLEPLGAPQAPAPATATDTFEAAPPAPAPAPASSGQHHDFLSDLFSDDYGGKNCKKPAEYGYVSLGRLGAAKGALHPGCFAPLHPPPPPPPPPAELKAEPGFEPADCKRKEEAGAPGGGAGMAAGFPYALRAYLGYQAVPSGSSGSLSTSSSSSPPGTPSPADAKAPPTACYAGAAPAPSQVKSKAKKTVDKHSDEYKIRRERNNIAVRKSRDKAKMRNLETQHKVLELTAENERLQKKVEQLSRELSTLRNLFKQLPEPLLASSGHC
Method in brief: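 Changes in reporter mRNA, rather than exogenous chimeric receptor activity, reflect native C/EBP signalling in transfected HepG2 cells dosed for 24 h; transcripts are detected by RT-PCR and capillary electrophoresis.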

[3] = ATG_CMV_CIS: Attagene CIS-FACTORIAL HepG2 Assay for human CMV (Internal Marker) (AID 2282928); details: HepG2 CMV promoter reporter, transcription factor profiling; actives raise or lower the signal;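 also: endpoint acts as a background internal control marker rather than a target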
Method in brief: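 Readout: fluorescent reporter cDNA fragments separated by capillary electrophoresis after RT-PCR and HpaI cut. Cells: HepG2 carrying transfected cis-promoter reporter constructs, dosed 24 h. Endpoint serves as background internal-marker control, fit bidirectionally versus DMSO.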

[4] = ATG_DR4_LXR_CIS: Attagene CIS-FACTORIAL HepG2 Assay for human Liver X Receptor (LXR), DR4 submotif (AID 2282929); details: HepG2 Attagene DR4 cis-reporter, mRNA transcription; actives raise or lower the signal
Method in brief: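 Cells were transfected with multiple reporter transcription units, exposed to chemicals for 24 hours, then lysed for RNA. Reporter mRNA induction was measured by RT-PCR with capillary electrophoresis detection and fitted in both directions relative to DMSO.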

[5] = ATG_AP_1_CIS: Attagene CIS-FACTORIAL HepG2 Assay for human Activator Protein 1 (AP-1) (AID 2282931); details: HepG2 Attagene cis-factorial AP-1 reporter mRNA; actives raise or lower the signal
Method in brief: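 Endogenous transcription-factor activity in human HepG2 liver cells is read through a cis-promoter reporter transcript, sampled 24 h after dosing. Detection uses RT-PCR with capillary electrophoresis; values come from bidirectional fitting relative to DMSO.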

[6] = ATG_AP_2_CIS: Attagene CIS-FACTORIAL HepG2 Assay for human Activator Protein 2 (AP-2) (AID 2282932); details: HepG2 AP-2 cis-reporter, Attagene transcription factor profiling; actives raise or lower the signal
Method in brief: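 Transiently transfected HepG2 cells are exposed to chemical for 24 h. Reporter transcripts are then measured as fluorescence following RT-PCR and capillary separation, and gain- or loss-of-signal is fitted relative to DMSO.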

[7] = ATG_BRE_CIS: Attagene CIS-FACTORIAL HepG2 Assay for human Bone Morphogenetic Protein (BMP) Response Element (BRE) (AID 2282933); details: HepG2 BMP response element reporter, Attagene transcription factor profiling; actives raise or lower the signal
Method in brief: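 A HepG2 multiplex reporter system measured inducible reporter mRNA 24 h post-dosing. Detection: RT-PCR, 6-FAM primer extension, HpaI digestion, capillary electrophoresis. Activity fitted bidirectionally relative to DMSO.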

[8] = target: Retinoic acid receptor alpha (Homo sapiens) (UniProt P10276); experiment: ATG_DR5_RAR_CIS: Attagene CIS-FACTORIAL HepG2 Assay for human Retinoic Acid Receptor Alpha (RARE), DR5 submotif (AID 2282934); details: HepG2 Attagene cis-factorial RARE DR5 reporter, mRNA; actives raise or lower the signal
Chain of Retinoic acid receptor alpha (Homo sapiens) (P10276 whole entry, looked up): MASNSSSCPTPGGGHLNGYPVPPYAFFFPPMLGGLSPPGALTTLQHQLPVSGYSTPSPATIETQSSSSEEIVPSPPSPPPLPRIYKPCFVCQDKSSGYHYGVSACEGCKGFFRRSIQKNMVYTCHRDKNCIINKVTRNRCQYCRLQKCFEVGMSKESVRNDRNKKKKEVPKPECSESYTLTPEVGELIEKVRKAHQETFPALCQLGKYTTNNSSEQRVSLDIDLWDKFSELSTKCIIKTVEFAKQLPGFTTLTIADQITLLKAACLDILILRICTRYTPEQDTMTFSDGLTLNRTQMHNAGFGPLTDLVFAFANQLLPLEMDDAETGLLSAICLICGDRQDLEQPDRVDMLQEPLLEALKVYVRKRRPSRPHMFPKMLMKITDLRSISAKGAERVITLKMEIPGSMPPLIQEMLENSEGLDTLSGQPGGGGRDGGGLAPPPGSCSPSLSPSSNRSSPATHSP
Method in brief: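 HepG2, transient cis-reporter transfection, 24 h exposure. mRNA readout: RT-PCR, FAM label, HpaI cut, capillary electrophoresis. DMSO baseline, gain/loss fitting.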

[9] = target: Transcription factor E2F1 (Homo sapiens) (UniProt Q01094); experiment: ATG_E2F_CIS: Attagene CIS-FACTORIAL HepG2 Assay for human E2F Transcription Factor 1 (AID 2282935); details: HepG2 Attagene cis-reporter, E2F reporter RNA transcripts; actives raise or lower the signal
Chain of Transcription factor E2F1 (Homo sapiens) (Q01094 whole entry, looked up): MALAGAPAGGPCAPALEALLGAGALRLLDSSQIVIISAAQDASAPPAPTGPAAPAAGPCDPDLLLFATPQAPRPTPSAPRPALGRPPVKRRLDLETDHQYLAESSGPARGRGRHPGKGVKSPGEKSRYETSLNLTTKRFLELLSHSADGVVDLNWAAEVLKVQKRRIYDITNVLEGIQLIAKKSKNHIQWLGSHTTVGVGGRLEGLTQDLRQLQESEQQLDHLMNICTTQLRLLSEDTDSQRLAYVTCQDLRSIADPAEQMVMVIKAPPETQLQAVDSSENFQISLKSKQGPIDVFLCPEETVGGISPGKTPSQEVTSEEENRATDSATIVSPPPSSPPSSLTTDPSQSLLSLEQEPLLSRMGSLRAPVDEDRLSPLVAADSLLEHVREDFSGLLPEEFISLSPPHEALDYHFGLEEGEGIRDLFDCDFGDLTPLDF
Method in brief: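 Fluorescent RT-PCR products, digested with HpaI for 2 h at 37 C, are separated by capillary electrophoresis. Source RNA comes from transfected HepG2 cultures treated for 24 h.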

[10] = ATG_E_Box_CIS: Attagene CIS-FACTORIAL HepG2 Assay for human Enhancer Box (E-box) (AID 2282936); details: HepG2 E-box cis-reporter transcription, actives raise or lower the signal
Method in brief: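 Fluorescent reporter fragments separated by capillary electrophoresis gave the signal; mRNA came from HepG2 cells transfected with cis-element reporters and treated 24 h. Curves fitted bidirectionally relative to DMSO controls.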

[11] = ATG_M_61_CIS: Attagene CIS-FACTORIAL HepG2 Assay for M61 Transcription Factor (Internal Marker) (AID 2282937); details: HepG2 Attagene CIS-FACTORIAL M61 internal marker reporter; actives raise or lower the signal
Method in brief: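 Cells were transfected with reporter units under cis-regulatory promoters, treated with chemicals for 24 h, then lysed for RNA. Reporter transcripts were quantified by RT-PCR and capillary electrophoresis, and activity was fitted bidirectionally against DMSO.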

[12] = ATG_EGR_CIS: Attagene CIS-FACTORIAL HepG2 Assay for human Early Growth Response 1 (EGR1) (AID 2282938); details: HepG2 Attagene CIS-FACTORIAL EGR reporter mRNA; actives raise or lower the signal
Method in brief: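 Endogenous TF activity in HepG2 liver cells was gauged through cis-promoter reporter constructs transiently transfected. After 24 h dosing, reporter mRNA was quantified by RT-PCR and capillary electrophoresis, and curves fitted in both directions versus DMSO.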

[13] = ATG_M_19_CIS: Attagene CIS-FACTORIAL HepG2 Assay for M19 Transcription Factor (Internal Marker) (AID 2282939); details: HepG2 Attagene CIS-FACTORIAL M19 internal marker reporter; actives raise or lower the signal
Method in brief: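 Chemical-treated HepG2 (24 h) with MRTU constructs; reporter transcripts detected by fluorescent RT-PCR fragment analysis on capillary electrophoresis. Internal background marker, DMSO as baseline.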

[14] = ATG_ERE_CIS: Attagene CIS-FACTORIAL HepG2 Assay for Estrogen Response Element (ERE) (AID 2282940); details: HepG2 ERE cis-reporter, Attagene RNA transcript; actives raise or lower the signal
Method in brief: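 Human liver cells (HepG2) bearing transiently transfected, promoter-regulated reporter units were exposed 24 h. Reporter mRNA induction was detected by capillary electrophoresis of labelled RT-PCR products and fitted bidirectionally to DMSO.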

[15] = ATG_Ets_CIS: Attagene CIS-FACTORIAL HepG2 Assay for human Erythroblast Transformation Specific (ETS) (AID 2282941); details: HepG2 ETS cis-reporter transcription, actives raise or lower the signal
Method in brief: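 RT-PCR/capillary electrophoresis fluorescence read-out of reporter mRNA; HepG2 transient multi-reporter transfection; 24 h compound exposure; gain or loss of signal fitted bidirectionally relative to DMSO.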

[16] = target: Hepatocyte nuclear factor 3-beta (Homo sapiens) (UniProt Q9Y261); experiment: ATG_FoxA2_CIS: Attagene CIS-FACTORIAL HepG2 Assay for human Forkhead box A2 (FOXA2) (AID 2282942); details: HepG2 cis-reporter transcription factor activity, 24 h; actives raise or lower the signal
Chain of Hepatocyte nuclear factor 3-beta (Homo sapiens) (Q9Y261 whole entry, looked up): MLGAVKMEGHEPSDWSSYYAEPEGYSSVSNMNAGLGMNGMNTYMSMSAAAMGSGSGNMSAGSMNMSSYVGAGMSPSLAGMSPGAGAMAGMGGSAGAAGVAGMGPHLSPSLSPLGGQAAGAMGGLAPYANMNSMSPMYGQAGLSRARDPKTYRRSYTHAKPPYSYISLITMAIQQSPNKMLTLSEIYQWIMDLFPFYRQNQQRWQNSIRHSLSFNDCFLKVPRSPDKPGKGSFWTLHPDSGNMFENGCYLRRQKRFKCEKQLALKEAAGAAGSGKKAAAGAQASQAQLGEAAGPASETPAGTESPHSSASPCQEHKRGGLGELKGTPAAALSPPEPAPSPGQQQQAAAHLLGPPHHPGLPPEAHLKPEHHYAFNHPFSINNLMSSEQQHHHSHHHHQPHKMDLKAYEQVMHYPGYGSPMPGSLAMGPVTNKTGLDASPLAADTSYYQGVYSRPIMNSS
Method in brief: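 Endogenous transcription factor activity was read in HepG2 cells carrying transiently transfected cis-promoter reporter units. After 24 h dosing, reporter mRNA was quantified by RT-PCR and capillary electrophoresis, and values fitted bidirectionally versus DMSO.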

[17] = ATG_FoxO_CIS: Attagene CIS-FACTORIAL HepG2 Assay for human Forkhead box O (FoxO) (AID 2282943); details: HepG2 Attagene cis-reporter, FoxO element, mRNA; actives raise or lower the signal
Method in brief: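 Human hepatoma HepG2 cells carry transiently introduced reporter transcription units controlled by cis promoter elements. Chemical treatment lasted 24 h, and mRNA signal was compared with DMSO.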

[18] = ATG_GATA_CIS: Attagene CIS-FACTORIAL HepG2 Assay for human GATA Binding Protein (AID 2282944); details: HepG2 GATA cis-element reporter, Attagene multiplex mRNA; actives raise or lower the signal
Method in brief: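 Transfected cis-reporter HepG2 cells were treated with chemicals for 24 hours. Total RNA was then converted to cDNA, amplified with reporter-specific primers and analysed by fluorescent capillary electrophoresis, using DMSO-treated wells as baseline.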

[19] = ATG_GLI_CIS: Attagene CIS-FACTORIAL HepG2 Assay for human Zinc Finger Protein GLI1 (AID 2282945); details: HepG2, Attagene cis-factorial reporter mRNA, GLI element; actives raise or lower the signal
Method in brief: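 Bidirectional curve fits relative to DMSO, using reporter mRNA levels from RT-PCR plus capillary electrophoresis. Cells were HepG2 transiently carrying cis-regulated reporter constructs, harvested 24 h after dosing.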

[20] = target: Aryl hydrocarbon receptor (Homo sapiens) (UniProt P35869); experiment: ATG_Ahr_CIS: Attagene CIS-FACTORIAL HepG2 Assay for human Aryl Hydrocarbon Receptor (Ahr) (AID 2282930); details: HepG2 AhR cis-factorial reporter transcription; actives raise or lower the signal
Chain of Aryl hydrocarbon receptor (Homo sapiens) (P35869 whole entry, looked up): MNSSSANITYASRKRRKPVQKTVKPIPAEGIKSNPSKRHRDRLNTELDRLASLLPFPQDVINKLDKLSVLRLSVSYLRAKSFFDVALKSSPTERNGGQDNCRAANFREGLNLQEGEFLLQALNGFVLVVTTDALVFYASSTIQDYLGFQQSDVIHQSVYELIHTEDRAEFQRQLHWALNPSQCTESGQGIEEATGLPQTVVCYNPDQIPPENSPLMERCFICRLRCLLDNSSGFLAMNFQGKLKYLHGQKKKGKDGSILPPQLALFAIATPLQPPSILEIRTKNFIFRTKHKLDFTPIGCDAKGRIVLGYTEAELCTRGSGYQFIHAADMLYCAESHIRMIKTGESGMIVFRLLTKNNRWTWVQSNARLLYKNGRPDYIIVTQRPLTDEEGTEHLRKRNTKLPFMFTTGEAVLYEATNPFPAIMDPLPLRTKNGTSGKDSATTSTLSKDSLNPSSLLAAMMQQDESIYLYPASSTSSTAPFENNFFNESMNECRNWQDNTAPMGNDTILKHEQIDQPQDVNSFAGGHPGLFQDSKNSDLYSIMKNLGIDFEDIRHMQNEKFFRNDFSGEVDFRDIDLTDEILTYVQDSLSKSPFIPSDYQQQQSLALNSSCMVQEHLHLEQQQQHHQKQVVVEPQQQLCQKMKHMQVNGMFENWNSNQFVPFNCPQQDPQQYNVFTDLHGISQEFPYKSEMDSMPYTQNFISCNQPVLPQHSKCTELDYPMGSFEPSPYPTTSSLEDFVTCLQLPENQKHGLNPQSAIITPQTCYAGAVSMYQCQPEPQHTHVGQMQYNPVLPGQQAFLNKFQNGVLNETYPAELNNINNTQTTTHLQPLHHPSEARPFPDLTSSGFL
Method in brief: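 HepG2, transient MRTU (cis) transfection, 24 h exposure. RNA → cDNA → PCR → 6-FAM primer extension → HpaI 2 h 37 C → CE. Fit: bidirectional, DMSO baseline.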

Measured: outcome

OCCNCc1ccccc1
not listed: [20]
inactive: all other assays above

COC(=O)c1ccccc1OC
not listed: [6] | [17]
inactive: all other assays above

NC(CO)(CO)CO
not listed: [6] | [8]
inactive: all other assays above

c1c[nH]cn1
not listed: [8] | [20]
inactive: all other assays above
